ERa SRC1 inh – ER-alpha (human) coactivator binding inhibition | 86,000 tested, 1.7% active | inhibition, % at 25.6 µM | AID 629 | P03372 | TR-FRET ER-alpha LBD / SRC-1 peptide, estradiol-bound; in the data active = inhibition above about 50%
Target sequence (P03372 whole entry, looked up, the tested form may be a part): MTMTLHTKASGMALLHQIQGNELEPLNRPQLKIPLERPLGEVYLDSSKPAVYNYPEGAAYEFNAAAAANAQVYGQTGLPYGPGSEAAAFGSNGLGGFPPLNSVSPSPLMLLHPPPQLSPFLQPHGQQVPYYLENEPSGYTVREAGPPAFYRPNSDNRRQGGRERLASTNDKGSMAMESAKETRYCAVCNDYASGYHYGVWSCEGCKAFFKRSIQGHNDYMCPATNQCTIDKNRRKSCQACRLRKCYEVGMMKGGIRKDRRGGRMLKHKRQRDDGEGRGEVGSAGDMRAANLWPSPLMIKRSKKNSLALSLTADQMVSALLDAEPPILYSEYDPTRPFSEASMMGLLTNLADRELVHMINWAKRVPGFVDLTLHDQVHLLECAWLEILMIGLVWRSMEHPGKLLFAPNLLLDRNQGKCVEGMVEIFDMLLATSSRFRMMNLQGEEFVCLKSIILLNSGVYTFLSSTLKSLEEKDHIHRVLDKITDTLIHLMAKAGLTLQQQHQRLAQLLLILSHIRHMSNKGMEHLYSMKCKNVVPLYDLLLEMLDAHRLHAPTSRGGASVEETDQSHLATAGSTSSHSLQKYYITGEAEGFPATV
ERb coact inh – ER-beta (human) coactivator binding inhibition. Q92731. TR-FRET ER-beta LBD / SRC1-Cy5 peptide binding; receptor agonist-loaded with 1 µM estradiol. inhibition, % at 25.6 µM. 86,000 tested, 1.3% active;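 active = compounds whose percent inhibition of the receptor-coactivator binding signal exceeds about 50% in the single-dose screen, limit read from the data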
ERa SRC1 pot – enhances coactivator binding to human estrogen receptor alpha; P03372; TR-FRET ERalpha-LBD/SRC-Cy5 coactivator binding, 2 h; 100 = basal binding, no effect; coactivator binding (% of control), % at 25.6 µM; 86,000 tested, 1.3% active; in the data active = activity above about 200%;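 note: binding measured in presence of low estradiol as agonist stimulus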
EphB4 ephrin blk – antagonists of human EphB4-ephrin-B2 interaction | EphB4 LBD / TNYL-RAW-Alexa532 peptide, fluorescence polarization | inhibition, % at 7 µM | 97,000 tested, 0.15% active;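 active = inhibition above the screen-wide mean inhibition plus 3 SD, cut at about 15% in these data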
Large screens that a line does not name were inactive; [ ] = remark or other dose. In the library only some 2.8% were active in any assay of this set; here they are far more common.

CCc1ccc2nc(NC(=O)CSCc3c(C)noc3C)sc2c1	ERb coact inh 91.2[fluorescence artefact?]
O=C(Oc1ccc(-c2cnc3ccccc3n2)cc1)c1cccc([N+](=O)[O-])c1	none (no result: ERa SRC1 inh, ERb coact inh, ERa SRC1 pot)
O=c1[nH]c2ccsc2c(=O)n1-c1ccc(F)c(Cl)c1	none
CCc1ccc(NC(=O)C2CC=CCC2C(=O)O)cc1 (stereo not given)	none
CC(NC(=O)c1cccnc1)C(c1cccs1)N1CCN(C)CC1 (stereo not given)	none
O=C(NC1CCCC1)C(c1ccc(Cl)cc1)N1CCc2ccccc21 (stereo not given)	none
CN(C(=O)COc1cc(=O)n(C)c2ccccc12)c1ccc(Cl)cc1	none
Cc1cc(C)c2c(n1)nn1c(N3CCN(c4ccccc4C)CC3)cc(C)nc21	ERa SRC1 pot 402[fluorescence artefact?]
CCC(C(=O)Nc1nnc(-c2ccco2)s1)c1ccccc1 (stereo not given)	none
COc1ccc(NC(=O)c2noc3c2CCC3)cc1	ERa SRC1 inh 86[fluorescence artefact?], ERb coact inh 90[fluorescence artefact?]
NS(=O)(=O)c1ccc(CCNC2CC(=O)N(CCc3ccccc3)C2=O)cc1 (stereo not given)	ERb coact inh 65.5
Cc1cc(C)c2c(=O)[nH]c(SCC(=O)c3ccc(C(C)C)cc3)nc2n1	ERa SRC1 pot 558.2[fluorescence artefact?]
Cc1cc(N2CCN(Cc3ccccc3)CC2)n2nc(C)c(-c3ccccc3)c2n1	none
C=CCNc1sc(C(=O)c2ccccc2)c(N)c1C#N	ERa SRC1 inh 97.5[fluorescence artefact?]
CCOC(=O)c1c(C)oc2c1c(C(c1cccnc1)N1CCCCC1)c(O)c1ccccc12 (stereo not given)	ERa SRC1 inh 67.8, ERb coact inh 67.2
Cc1cc(OC(=O)c2ccco2)c2c(C)cc(=O)oc2c1	ERa SRC1 pot 272
Cc1cccc2cc(C(c3nnnn3CC3CCCO3)N3CCc4ccccc4C3)c(=O)[nH]c12 (stereo not given)	none
COc1cc(/C=C2/C(=N)N3C=CSC3=NC2=O)ccc1OCCCOc1ccccc1C	ERa SRC1 inh 71, ERb coact inh 72[fluorescence artefact?]
COCCn1c(C)cc(C(=O)CSc2nc(C)nc3sc4c(c23)CCC4)c1C	ERa SRC1 pot 370[fluorescence artefact?]
CC(C)(C)OC(=O)N[C@@H](Cc1ccccc1)c1nnc(SCC(=O)O)o1	ERb coact inh 91.9[fluorescence artefact?]
Cc1cc(C)c(NC(=O)CSc2nc3ccc(NC(=O)CSc4nnnn4Cc4ccccc4)cc3s2)c(C)c1	ERa SRC1 inh 67.3
Cn1c(=O)c2c(nc(Br)n2CC(=O)c2cccs2)n(C)c1=O	none
CCOc1ccccc1N1CCN(S(=O)(=O)c2ccc3c4c(cccc24)C(=O)N3)CC1	ERb coact inh 55.6[fluorescence artefact?]
Cc1ccc(O)c(C(=O)c2cnc3c(c2)COc2ccc(C)cc2-3)c1	none
CCN(CC)c1ccc(C=Nc2ccc(N(C)C)cc2)c(O)c1	none
Cn1c(N2CCC(C(N)=O)CC2)nc2c1c(=O)n(Cc1cccc(Br)c1)c(=O)n2C	none
CC(=O)NS(=O)(=O)c1cccnc1Nc1ccc(Cl)cc1	none (no result: ERa SRC1 inh, ERb coact inh, ERa SRC1 pot)
O=c1c2c3nc4ccccc4nc3n(-c3ccc4c(c3)OCCO4)c2ncn1CC1CCCO1 (stereo not given)	ERa SRC1 inh 69 (no result: EphB4 ephrin blk)
CN1C(=O)/C(=C2\SC(=S)N(CC3CCCO3)C2=O)c2ccccc21 (stereo not given)	none
Cc1ccc(C2NC(=O)c3c(sc4c3CCN(C)C4)N2)o1 (stereo not given)	none
CCOC(=O)C1Cc2c([nH]c3ccccc23)CN1 (stereo not given)	none
O=C(O)C1CCCCC1C(=O)NCCCc1ccccc1 (stereo not given)	ERa SRC1 pot 267.6
CCCCc1ccc(-c2ccc(C)cc2O)nc1	ERa SRC1 pot 203[fluorescence artefact?]
NC(=O)c1cccc2c1C(=O)N(C1CCCCC1)C2	ERa SRC1 inh 53[fluorescence artefact?], ERb coact inh 53
CCN(CC)c1ccc(-c2nn3c(-c4ccccc4OC)nnc3s2)cc1	ERa SRC1 pot 366
COc1cccc(C2CC(c3cccc(OC)c3)n3nc(N)nc3N2)c1 (stereo not given)	none (no result: EphB4 ephrin blk)
Cc1ccc(-c2ccc(/C=N/N3C(=O)C4C5C=CC(CC5)C4C3=O)o2)c([N+](=O)[O-])c1 (stereo not given)	none
CN(C)CCCN1C(=O)C(O)=C(C(=O)c2cccs2)C1c1ccccn1 (stereo not given)	none (no result: EphB4 ephrin blk)
Cc1ccc(S(=O)(=O)c2nc(-c3ccc(F)cc3)oc2SCC(=O)NCC2CCCO2)cc1 (stereo not given)	ERa SRC1 pot 310[fluorescence artefact?]
CCN(CC)c1ccc(/C=C2\C(=O)N(c3ccc([N+](=O)[O-])cc3)N=C2N2CCOCC2)cc1	none
CCOC(=O)c1c(NC(=O)CSc2nncn2C)sc(C)c1C	none
Cc1ccc(-n2c(SCC(=O)NCc3ccco3)nc3sc4c(c3c2=O)CC(C)(C)SC4)cc1	none
CCCCC(CC)C(=O)NCc1ccccc1OC (stereo not given)	ERb coact inh 53
CCOC(=O)Cn1c(-c2nonc2NC(=O)c2ccccc2F)nc2ccccc21	ERa SRC1 pot 322.4
COc1ccc2nc(NC(=O)c3cccc(OCc4c(C)noc4C)c3)sc2c1	none (no result: EphB4 ephrin blk)
CC(C)c1nnc(NC(=O)C2CCN(c3cnccn3)CC2)s1	none
COC(=O)C1C(=O)C2=C(CC1C)NC(C)=C(C(=O)OC1CCCCC1)C2c1ccc(N(C)C)cc1 (stereo not given)	ERa SRC1 pot 222.9
CCCSc1nc(C)c(-c2csc(C(C#N)=C3CCCC3)n2)cc1C#N	ERa SRC1 inh 69
COc1ccc(-c2nnc(SCC(=O)c3[nH]c(C)c(C(C)=O)c3C)o2)cc1	ERa SRC1 pot 274.9
Cc1nc(OCC(=O)c2ccc(Cl)cc2)c(C#N)c2c1COC(C)(C)C2	ERa SRC1 pot 773[fluorescence artefact?]
CCC(=O)Nc1nonc1-c1nc2ccccc2n1Cc1cccc2ccccc12	ERa SRC1 pot 204.5[fluorescence artefact?]
CC(NC(=O)c1ccccc1)C(c1cccs1)N1CCOCC1 (stereo not given)	none
CCNC(=O)c1c(O)c2ccccc2[nH]c1=O	none (no result: EphB4 ephrin blk)
COc1cc(/C=C2/C(=N)N3C=CSC3=NC2=O)ccc1OCCCOc1c(C)cccc1C	ERa SRC1 inh 90[fluorescence artefact?]
COc1ccc(S(=O)(=O)N2CCCCCC2)cc1N(C)S(=O)(=O)c1ccc(Cl)cc1	none (no result: ERa SRC1 inh, ERb coact inh, ERa SRC1 pot)
Cc1csc(NC(=O)c2sc3nc(-c4cccs4)ccc3c2N)n1	ERa SRC1 inh 85.1[fluorescence artefact?], ERb coact inh 52.8[fluorescence artefact?]
CCCn1c(NC(=O)C2COc3ccccc3O2)nc2ccccc21 (stereo not given)	EphB4 ephrin blk 17.5
c1ccc(Cn2nnnc2C(c2cccnc2)N2CCN(c3ccccc3)CC2)cc1 (stereo not given)	none
Cc1ccccc1C1C(C#N)=C2N=C(N)c3c(sc4c3CCCCC4)N2C2=C1C(=O)CCC2 (stereo not given)	none (no result: ERa SRC1 inh, ERb coact inh, ERa SRC1 pot)
O=C(Nc1nc(-c2ccccc2)cs1)C1CCCN(S(=O)(=O)c2ccccc2)C1 (stereo not given)	none
c1cncc(-c2nn3c(Cn4nnc5ccccc54)nnc3s2)c1	none
O=c1[nH]c2cc3c(cc2cc1C(c1nnnn1Cc1ccccc1)N1CCCc2ccccc21)OCO3 (stereo not given)	ERa SRC1 inh 56.3[fluorescence artefact?]

Screening data deposited in PubChem BioAssay by several laboratories.
